# D2 antagonist = D2 dopamine receptor (human) antagonism. HEK293 TREx D2 cells, calcium flux, dopamine EC80. inhibition, % at 10 µM. 340,000 tested, 2% active. AID 485344. P14416; in the data active means inhibition above about 30%; inactive means below that, where a call was filed; further: 0% is about no effect
# Target sequence (P14416 whole entry, looked up): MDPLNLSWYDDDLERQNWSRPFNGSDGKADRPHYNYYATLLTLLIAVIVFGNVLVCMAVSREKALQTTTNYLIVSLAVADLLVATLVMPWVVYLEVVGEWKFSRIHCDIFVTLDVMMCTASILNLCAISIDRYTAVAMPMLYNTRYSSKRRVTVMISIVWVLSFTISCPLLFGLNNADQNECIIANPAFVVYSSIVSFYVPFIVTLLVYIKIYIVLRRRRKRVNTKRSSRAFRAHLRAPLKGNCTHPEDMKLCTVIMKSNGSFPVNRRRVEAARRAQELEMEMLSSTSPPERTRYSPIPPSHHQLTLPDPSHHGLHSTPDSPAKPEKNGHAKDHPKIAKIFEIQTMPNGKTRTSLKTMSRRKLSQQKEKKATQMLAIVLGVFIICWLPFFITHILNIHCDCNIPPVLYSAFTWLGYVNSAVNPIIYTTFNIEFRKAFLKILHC
#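 Read-out: kinetic calcium fluorescence (1 cycle/s) in inducible HEK293 T-REx D2 cells after an EC80 dopamine addition that followed 180 s compound preincubation. Loss of the dopamine response indicates antagonism.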
# D2 ag-1 = agonists of human D2 dopamine receptor | P14416 | HEK293 T-REx D2 cells, calcium flux agonist mode | activation, % at 2 µM | 340,000 tested, 0.53% active;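 active means activation over 3 SD above normal in the single-dose calcium agonist read, cut at about 30% in these data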; further: 0% is about no effect
#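 Tetracycline-induced HEK293 T-REx cells with force-coupled D2 receptor, plated overnight at 30 C, loaded with no-wash calcium dye. After a 10 s baseline, compound was pin-added and calcium flux read kinetically for 180 s; calcium rises flagged agonists.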
# D2 PAM-1 = human D2 receptor positive allosteric modulation. P14416. DiscoveRx D2 beta-arrestin cells, luminescence, 90 min; 100% = 57 uM dopamine signal. potentiation, % (test concentration not listed). 360,000 tested, 0.23% active; in the data active means potentiation above about 50%
#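 PathHunter beta-arrestin assay in DiscoveRx D2 cells. Compounds were added with an EC20 of dopamine (50 nM final) for 90 min at 37 deg C. Luminescence was read 1 h after detection reagent, with 57 uM dopamine as the EC100 control.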
# D2 ag-2 = agonists of human D2 dopamine receptor (beta-arrestin); DiscoveRx PathHunter D2 beta-arrestin, luminescence, 90 min; 100% = 57 uM dopamine signal; activation, % (concentration not given with the values); 360,000 tested, 0.084% active; AID 624465; in the data active means activation above about 40%
#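 Agonist mode: compounds alone added to overnight-plated D2 PathHunter cells for 90 min at 37 C, with 57 uM final dopamine (EC100) defining full response. Beta-arrestin recruitment detected by chemiluminescent reagent, read after 1 h at ambient temperature.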
# D2 PAM-2 = positive allosteric modulators of human D2 dopamine receptor; potentiation, % at 10 µM; P14416; HEK293 T-REx D2, calcium flux, EC20 dopamine potentiation; 340,000 tested, 0.34% active;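 active means potentiation over 3 SD above the plate norm, cut at about 30% in these data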; further: 0% is about no effect
#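 Potentiation of an EC20 dopamine calcium response is measured in a force-coupled, tetracycline-inducible Hek293 Trex D2 line. Compound-only kinetic reads over 180 s flag agonists before dopamine addition.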
# * = called active by the depositor; ? = inconclusive; . = not tested or not shown. Hits are enriched below; roughly 2.4% of the tested compounds scored in any of these assays.
SMILES,D2 antagonist,D2 ag-1,D2 PAM-1,D2 ag-2,D2 PAM-2
O=C(Nc1cccc(-c2cccc(F)c2)c1)C1CCN(Cc2ccco2)CC1,56.5*,-0.8,-31.0,-1.1,-23.7
Cc1cc(NC(=O)CS(=O)(=O)c2ccc(Cl)cc2)no1,1.5,0.1,-7.0,-1.9,44.5*
c1ccc(CCn2nnnc2CN2CCCc3ccccc32)cc1,8.8,-0.2,1.1,1.2,-5.1
CCCCN1C(=O)C(O)(CC(=O)c2ccc(C(C)(C)C)cc2)c2ccccc21 (stereo not given),.,.,.,.,16.1
O=C(NCCC(=O)N1CCN(c2ccccn2)CC1)c1ccc(Br)cc1,57.6*,-1.0,-9.0,-3.5,-13.6
CC(C)(C)OC(=O)N1CCN(C(=O)c2[nH]cnc2C(=O)Nc2ccc(Cl)cc2)CC1,.,.,-23.6,-1.2,.
Cc1ccccc1Cc1c(C)nc2nc(SCC(=O)NCCCN3CCCCC3)nn2c1C,75.4*,0.7,-2.7,4.1,14.5
CC1CC(C)CN(C(=O)COC(=O)c2ccc([N+](=O)[O-])o2)C1 (stereo not given),31.3*,0.5,12.2,4.6,-1.6
COC(=O)NC(=S)Nc1ccc(Oc2ccc(Cl)cc2Cl)c(Cl)c1,.,.,-6.9,-1.3,36.3*
O=C(CC(=O)Nc1ccc(F)cc1F)Nc1ccc(F)cc1F,22.7,-1.7,-4.6,-0.9,-6.4
CCCCCC(=O)Nc1ccc2oc(-c3cncc(Br)c3)nc2c1,-16.4,0.6,-9.2,0.4,10.8
C/C=C(\C)CN1CCN(c2cccc(C)c2C)CC1,85.0*,0.7,-28.1,1.2,-22.9
Cc1ccc(C)c(CN2CCC(CNC(=O)Nc3ccc(C)c(C)c3)CC2)c1,-16.2,-0.2,-6.7,-0.2,-12.3
CCOC(=O)c1noc2ncnc(N(CCC(=O)OC)c3ccccc3)c12,.,-0.2,.,.,27.3
O=C(CSc1nnc2scc(-c3ccc(Cl)cc3)n12)Nc1ccc(F)cc1,.,.,.,.,-12.6
O=C1c2ccccc2-c2nc3ccccc3n21,16.4,0.3,-0.6,-2.0,34.6*
CC(C)OCCCn1c(=S)[nH]c2ccc(N3CCOCC3)cc2c1=O,-13.0,-2.3,-7.2,0.2,-4.9
CC(=O)Nc1cccc(C(=O)OCC(=O)c2ccccc2Cl)c1,41.1*,1.5,4.5,-2.6,-2.2
CCOC(=O)c1c(C)oc2nc(C)nc(NCCc3ccc(OCC)c(OCC)c3)c12,.,-0.1,.,.,5.8
O=C(CN1CCN(Cc2ccccc2)CC1)Nc1cccc(C(F)(F)F)c1,39.2*,0.1,-13.8,-1.6,-23.9
Nc1nc(-c2ccc(Cl)cc2)cn1N,30.2*,0.1,-6.0,-3.4,4.9
c1ccc(-c2cn(-c3ccccc3)c3ncnc(N4CCN(c5ccccc5)CC4)c23)cc1,.,-0.4,.,.,4.3
O=C(NCCS(=O)(=O)N1CCN(c2ccccc2F)CC1)c1ccco1,-2.7,-1.0,10.0,-1.0,-2.6
CCC(=O)N1CCc2cc(S(=O)(=O)CCC(=O)NCCc3ccc(OC)c(OC)c3)ccc21,36.6*,-0.1,-13.4,-0.4,2.4
COc1ccc(CCn2nc(C)c([N+](=O)[O-])c2C)cc1,32.3*,-0.7,-6.4,1.7,-15.9
SMILES,D2 antagonist,D2 ag-1,D2 PAM-1,D2 ag-2,D2 PAM-2
Cc1nc2c(-c3ccccc3)c(C)nn2c(C)c1CCC(=O)N1CCOCC1,-0.5,0.5,-4.4,-0.4,31.8*
Cc1ccccc1-c1nn2c(=O)cc(CN3CCN(C(=O)/C=C/c4ccccc4)CC3)nc2s1,.,-0.5,.,.,-1.5
CCC(=O)N1CCc2cc(S(=O)(=O)CCC(=O)NCCC3=CCCCC3)ccc21,.,.,-16.8,0.5,.
CCOC(=O)N1CCN(C(=O)CN2C(=O)COc3ccc(C)cc32)CC1,37.5*,-0.6,-6.6,0.5,-5.7
O=C1CC(c2ccco2)CC(O)=C1C=NCCN1CCNCC1 (stereo not given),-5.6,1.1,-0.6,-1.3,-5.2
Cc1nnc(C)c2c(C)n(-c3ccc4ncccc4c3)c(C)c12,32.4*,0.3,-2.6,2.2,1.4
Cc1ccc2oc(-c3ccc(C)c(NC(=O)/C=C/c4ccc(Cl)cc4)c3)nc2c1,.,.,.,.,9.3
COc1ccc(COc2ccsc2C(=O)Nc2ccc(Cl)cc2)cc1,39.9*,0.5,-10.0,-0.9,16.3
Cc1ccc(NC(=O)C2CC(=O)NC(N3CCc4ccccc43)=N2)cc1 (stereo not given),43.7*,0.7,-10.7,-3.6,-18.4
Cc1ccc(CNC(=O)c2cc3c(s2)CS(=O)(=O)C3)cc1,3.9,-0.6,-6.9,1.4,2.2
CCCCNC(=O)CCC(=O)Nc1ccc2nc(N3CCN(C)CC3)cc(C)c2c1,-7.9,-0.2,-10.4,-4.6,7.4
COc1ccc2c3c(ccc2c1)C(=O)/C(=C/O)CC3,.,.,52.3*,?,.
Cc1ccc(N=Nc2c(N)[nH]n3c(=O)cc(-c4ccccc4)nc23)cc1,-7.4,-1.0,-12.5,-2.8,-13.7
Cc1ncc([N+](=O)[O-])n1Cc1ccccc1F,31.5*,-2.2,-1.3,-1.0,-8.1
O=S(=O)(NCCc1cn2ccccc2n1)c1ccc(-c2ccccc2)cc1,1.0,-0.3,-5.4,0.6,2.2
Cc1nc(-c2ccc(S(=O)(=O)NCc3ccc(OC(C)C)cc3)cc2)co1,.,-1.8,.,.,-0.8
CCCCNC(=O)Cn1c(=O)cc(C)c2c(C)nn(-c3ccc(CC)cc3)c21,.,0.2,.,.,0.6
C=CCNC(=O)c1oc2ccc(S(=O)(=O)N3CCC4(CC3)OCCO4)cc2c1C,-1.0,0.3,-4.5,0.3,32.8*
N#Cc1ccc(CSc2ccc(S(=O)(=O)N3CCCC3)cn2)cc1,30.0*,-0.8,-0.8,-5.0,0.4
Cc1c(NS(=O)(=O)c2cccc(C(=O)N3CCCC3)c2)c(=O)n(-c2ccccc2)n1C,.,.,-21.5,2.2,.
O=c1[nH]c(CN2CCN(Cc3ccccc3)CC2)nc2scc(-c3ccccc3)c12,68.8*,0.3,-5.6,-1.6,-23.8
COc1ccccc1N1CCN(C(=O)CCc2c[nH]c3ccccc23)CC1,44.5*,-0.1,-1.5,-5.3,5.1
CCOC(=O)c1ccc(NS(=O)(=O)c2c(C)[nH]c(C)c2C(=O)N2CCCCC2)cc1,69.3*,1.1,7.3,-1.8,-6.3
COC(=O)c1ccc(C(=O)NC(=S)Nc2nc3c(s2)CCCC3)cc1,.,.,10.1,-1.1,.
COc1ccc(NC(=S)N(CCCN2CCC(C)CC2)Cc2cccs2)cc1Cl,5.3,0.4,-22.2,-3.2,-8.5
CCOC(=O)N1CCN(Cc2c(NC(=O)c3ccco3)sc(C)c2C)CC1,7.0,-0.3,-4.5,4.4,.
COC(=O)CSc1nc2sc3c(c2c(=O)n1-c1ccc(C)cc1)CC(C(C)C)OC3 (stereo not given),.,.,.,.,3.9
O=[N+]([O-])c1nn(-c2ccc3c(c2)OCCO3)n(O)c1=NCCC1=CCCCC1,5.9,1.2,147.0*,?,2.6
Cn1c(Cn2nnc3ccccc32)nnc1SCC(N)=O,6.9,-3.1,-5.0,-2.7,33.9*
